Measured values from ChEMBL document CHEMBL4513216, “Probing the Open Global Health Chemical Diversity Library for Multistage-Active Starting Points for Next-Generation Antimalarials” (ACS Infect Dis, 2020).
The whole screen tested about 65,000 compounds, of which about 2,100 (3.2%) showed an effect of 50% or more. The median lay at about -52%. The sample holds strong results, similar compounds and a random draw of the others, so the mix is not that of the screen.

These compounds were tested on Plasmodium falciparum (assay: Screen against P. falciparum Asexual Blood Stage (ABS), at 5uM). Settings: tested at 5 uM.
Type: functional, Dd2
In the case of CN1C(=O)CCC12CCC(NCc1ccsc1)CC2 (centres undefined), the INHIBITION is reported as -30.4%. With Cn1ncc2c1NC(=O)CC2c1ccccc1Br (centres undefined) the INHIBITION was -46.4%. For CC(=O)NC1CCCN(Cc2ccn(C)c(=O)c2)C1 (centres undefined), the INHIBITION was -10.7%. CCN1C[C@@H]2[C@@H](OC)CCN(S(=O)(=O)c3ccccc3)[C@@H]2C1 was tested, and the INHIBITION was 33.8%. Compound CCc1ccc(CN(CCCn2ccnc2)Cc2ccc(C)s2)o1 has an INHIBITION of 21.9%. With CN1CCc2cc(C(CNS(=O)(=O)c3cccs3)N3CCCC3)ccc21 (centres undefined) the INHIBITION was 15.5%. For CC1Cc2cc(-c3cncn3CC(=O)NC(C)(C)C)ccc2N1C (centres undefined), the INHIBITION was 54.2%. Oc1ccc(Cl)cc1CNCc1ccccc1C(F)(F)F was tested, and the INHIBITION was 64.5%. Work on CC(C)n1c(=O)c2ccccc2n(CCN(C)C)c1=O yielded an INHIBITION of 36.1%. CC(C)CCN1CCc2[nH]nc(C(=O)N3CC=CC3)c2C1 was tested, and the INHIBITION was -95.1%. With c1cc(-c2cnccn2)cc(-c2ccn(CCN3CCCCC3)n2)c1 the INHIBITION was 43.8%. Work on COc1ccc(F)cc1CN1CCCC(c2cc(C(N)=O)[nH]n2)C1 (centres undefined) yielded an INHIBITION of -14.1%. For O=C(N[C@]12CC1CN(C(=O)c1ccco1)C2)c1ccco1 (some centres undefined), the INHIBITION was 37.7%. COc1cc(OC)cc(N2CCC(NCc3cc[nH]n3)C2)c1 (centres undefined) gave an INHIBITION of -39.5%. Compound COCC(O)CNC(=O)Nc1ccc(Cl)cc1-n1cccc1 (centres undefined) has an INHIBITION of -45.8%. Compound Fc1ccc(CN2CCC3(CC2)CN(c2ccccn2)CCO3)cc1 has an INHIBITION of 49%. With CNc1cc(-c2ccc(COCCN)cc2)c2cc[nH]c2n1 the INHIBITION was 2.35%. O=C(O)CN1CCC(F)(F)C2(CCN(c3ccccc3)C2)C1 (centres undefined) gave an INHIBITION of 67.6%. In the case of CCC(=O)N1CCN(c2ncnc3c(C)nn(C)c23)CC1, the INHIBITION is reported as -52.3%. For CSc1ccc(C(C(=O)O)N2CCC(CO)CC2)cc1 (centres undefined), the INHIBITION was -79.3%. CN1CCN(C(=O)[C@H]2C[C@@H]3CCN(c4ncc(F)cn4)C[C@@H]3O2)CC1 gave an INHIBITION of -116%. Cc1cc(N2CCC(Cc3ncccn3)C2)ncn1 (centres undefined) gave an INHIBITION of -89.6%. Work on Cc1nn(C)c(Cl)c1C1CCCN1CC(=O)NCc1ccco1 (centres undefined) yielded an INHIBITION of -24.5%. Compound Cc1ccc2nc(C3CCCN3Cc3cccc(CCN)c3)[nH]c2c1 (centres undefined) has an INHIBITION of 41.2%. O=C(C1CCS(=O)(=O)CC1)N1C[C@@H]2CC[C@H]1CN(Cc1ccccc1)C2 was tested, and the INHIBITION was -51.3%. In the case of CN1CCCC1CCn1ccnc1-c1nc(-c2ccccc2)no1 (centres undefined), the INHIBITION is reported as 57.6%. For Cc1cc(CNC(=O)c2cnoc2C)c(C)o1, the INHIBITION was -78%. Work on Cc1cccnc1CN1CCN(C(=O)c2cnn(C(C)C)c2)CC1 yielded an INHIBITION of -15.2%. Compound CN1[C@@H](C(=O)NCC2CC2)C[C@H]2CN(Cc3cccc(C#N)c3)C[C@H]21 has an INHIBITION of 27.2%. Compound CN(C)C(=O)c1ccc2c(c1)nc(N1CC[C@H](O)C1)n2C has an INHIBITION of -58.1%. With Cc1cnn(CCNCC(O)COc2ccc(Cl)cc2Cl)c1 (centres undefined) the INHIBITION was 20.2%. Compound Cc1cnn(CC2CCCN2C(=O)Cc2ccc3c(c2)CCO3)c1 (centres undefined) has an INHIBITION of -48.8%. CCN1CCN(C2CCN(Cc3ncc(C(C)(C)C)o3)CC2)C1=O showed an INHIBITION of 53.1%. With CCCN(C(=O)c1ccncc1)c1nc2c(s1)CCc1c-2cnn1C the INHIBITION was 55.6%. CC(=O)N1CCCC1c1cccc(NCc2ccccc2F)n1 (centres undefined) was tested, and the INHIBITION was -133%. CCn1cc(-c2cc(-c3cc(CC(=O)O)cs3)nc(N)c2C#N)c(C)n1 was tested, and the INHIBITION was -125%. With COCC1CC2(CCN(CC3CC3)CC2)CN1Cc1csc(C)n1 (centres undefined) the INHIBITION was 53.4%. CC(C)C(C(=O)N1CCCN(c2nccs2)CC1)n1cncn1 (centres undefined) showed an INHIBITION of -114%. In the case of CNC(=O)c1cn2cc(-c3cccc(Cl)c3)n(CC=C(C)C)c(=O)c2n1, the INHIBITION is reported as 56.6%. In the case of CSC(C)C(=O)N(C)CCCc1cc(-c2ccccc2)no1 (centres undefined), the INHIBITION is reported as -25.3%. O=C(c1ncoc1C1CC1)N1CCCN(CCCc2ccccc2)CC1 showed an INHIBITION of 69.7%. CN(CC1CCCCC1)C(=O)c1ccc(-n2ncc(C#N)c2N)cc1 was tested, and the INHIBITION was -48.5%. For COc1ccccc1Oc1ncccc1CNC(=O)C1(C)CCCNC1 (centres undefined), the INHIBITION was -45.9%. With CCC(=O)N1CC[C@H]2[C@H](C[C@@H](Cn3cccn3)N2c2nccs2)C1 the INHIBITION was -13.4%. CC(C)c1cc(C(=O)NCCc2nc3c(s2)CCC3)n(C)n1 showed an INHIBITION of -63.4%. CNC(=O)CN1CCC(OCc2ccc(Cl)c(Cl)c2)CC1 showed an INHIBITION of -0.573%. Compound Cc1n[nH]cc1CNCC1(c2ccccc2Cl)CCOCC1 has an INHIBITION of 57.1%. In the case of CN(C)C1Cc2ccccc2N(S(=O)(=O)c2ccc(C#N)cc2)C1 (centres undefined), the INHIBITION is reported as 49.9%. Fc1cccc(N2C[C@H]3CCN(c4cccnc4)C[C@H]3C2)c1 gave an INHIBITION of 13.9%. Compound CN(Cc1cncnc1)[C@@H]1CN(Cc2ccco2)C[C@@H]2CCCO[C@@H]21 has an INHIBITION of -7.65%. COc1cccc(C2CCCN2CCCNS(C)(=O)=O)c1 (centres undefined) gave an INHIBITION of -0.589%. Cc1cccc(C)c1Oc1ncccc1CNC(=O)C1COC(=O)N1 (centres undefined) showed an INHIBITION of -180%. Cc1ccc(C(=O)N2CC3(CCNCC3)c3cc(Cl)ccc32)cn1 gave an INHIBITION of 37.8%. Work on Cn1nc(CNC(=O)c2ccc3nsnc3c2)c2c1CCOC2 yielded an INHIBITION of -37.5%. Compound Cc1cccc2c(CCNC(=O)[C@H](N)c3ccccc3)c[nH]c12 has an INHIBITION of 61.2%. Work on O=C1CC(c2ccc(F)cc2)c2cnn(C3CCCC3)c2N1 (centres undefined) yielded an INHIBITION of -115%. Work on CC(=O)c1cc(CN2CCCC2c2nc3ccc(C)cc3[nH]2)cs1 (centres undefined) yielded an INHIBITION of 50.3%. Compound CCc1cccc(N2CCC(NC(=O)c3ccco3)CC2)c1 has an INHIBITION of 60.4%. CCN(CC)C(=O)C1CCN(c2ccc(Cl)cc2C#N)CC1 was tested, and the INHIBITION was -147%. COc1nccc(N2CC[C@@H](N3CCCCCC3)[C@H](O)C2)c1C#N gave an INHIBITION of 52.3%. For CCOCC(=O)N1CCC(C2CCN(Cc3ccc(Cl)cc3)C2)CC1 (centres undefined), the INHIBITION was 0.245%. For COc1cccc(-c2cccc(CN3C[C@H]4CC[C@@H](C3)N(C)C4=O)c2)c1, the INHIBITION was 13.1%. Compound CN(C)C(=O)COC[C@]12COC[C@H]1CN(C1CCCC1)C2 has an INHIBITION of -77.5%. COc1ccc(-c2cc(N)ccn2)c(OC)c1OC showed an INHIBITION of -9.16%. Compound Cn1cnnc1C1CCN(C(=O)c2cc3c(s2)CCCC3)CC1 has an INHIBITION of -21.6%. Work on Cc1nc(CN2CCCC(c3cc(C(F)(F)F)[nH]n3)C2)cs1 (centres undefined) yielded an INHIBITION of -50.2%. For Cc1cnc(C(=O)N[C@H]2CN(CCS(C)(=O)=O)C[C@@H]2C2CC2)cn1, the INHIBITION was -47.7%. With CNc1cc2c(nn1)CCN(C(=O)c1cc(C)n(C3CC3)c1C)C2 the INHIBITION was -66.6%. In the case of Cc1noc(C)c1CN(C)CCC(=O)N1CCc2sccc2C1, the INHIBITION is reported as -54.3%. For CC1CN(Cc2nc(Cc3ccccc3F)no2)CCN1C (centres undefined), the INHIBITION was -114%. With COc1ccccc1C(C)(C)NCc1ccco1 the INHIBITION was 65.7%. O=C(Cn1ccc2cc(Br)ccc21)NC[C@@H]1CCCN2CCCC[C@H]12 was tested, and the INHIBITION was -14%. Compound CN(C)C(=O)c1cn2cc(-c3cccc(Cl)c3)n(CC3CC3)c(=O)c2n1 has an INHIBITION of -21.6%. With CC(c1nc(C2CC2)no1)N1CCc2c(ncn2C)C1 (centres undefined) the INHIBITION was -90.5%. O=C(COc1ccccc1)N1C[C@@H]2COC[C@]2(COc2cccnc2)C1 gave an INHIBITION of -110%. In the case of Cc1cc(NC(=O)CCn2nc(C)c3ccccc32)n(C(C)C)n1, the INHIBITION is reported as -75.1%. Work on CCn1cc(CN2CCCC(c3[nH]ncc3-c3ccc(F)cc3)C2)cn1 (centres undefined) yielded an INHIBITION of 60.9%. O[C@@H]1CN(c2noc(C3CC3)n2)CC[C@H]1c1ccc2ccccc2c1 gave an INHIBITION of -24.7%. Compound CCOC(=O)c1ccc(S(=O)(=O)NCc2cccnc2N(C)C)cc1 has an INHIBITION of 54.1%. Work on c1cnc(-c2nc(CN3CCCC(N4CCCC4)C3)cs2)nc1 (centres undefined) yielded an INHIBITION of 51.7%. In the case of CO[C@H]1CCN(C(=O)Cc2ccccn2)[C@H]1Cc1ccncc1, the INHIBITION is reported as -128%. O=C1N(Cc2cccc(F)c2)CCC12CCN(c1ccccn1)CC2 was tested, and the INHIBITION was 50.6%. In the case of CCC(=O)N1CCCN(Cn2nc(C)c(Br)c2C)CC1, the INHIBITION is reported as -101%. CNS(=O)(=O)c1cccc(C(C)NCc2ccc(C)c(C)c2)c1 (centres undefined) showed an INHIBITION of 63.4%. With COc1cccc([C@H]2CN(CCCS(=O)(=O)N(C)C)C[C@@H]2N)c1 the INHIBITION was -56.8%. COc1ccc(S(=O)(=O)N2C[C@@H]3CN(C)CCO[C@@H]3C2)cc1 gave an INHIBITION of 60.2%. In the case of CN(C)C(=O)CN1CCCC2(CCN(c3ccsc3)C2=O)C1 (centres undefined), the INHIBITION is reported as -78.3%. Cc1noc(CS(=O)(=O)C(C)C(=O)N(C)c2ccccc2)n1 (centres undefined) gave an INHIBITION of -10%. Cc1cc(CN(C)C(=O)Nc2ccccc2C)no1 was tested, and the INHIBITION was -85.5%. CC1N(C)C(=O)COC12CCN(Cc1ccsc1)CC2 (centres undefined) gave an INHIBITION of -52.9%. CC(C)(C)n1nc(C2CC2)cc1C(=O)NC1CCN(CC(N)=O)CC1 showed an INHIBITION of -56.9%. CN(Cc1n[nH]c2c1CCC2)c1nc(C2CCCC2)nc2c1CNC2 showed an INHIBITION of 2.51%. For CCc1nc(C2CCCN(C(=O)c3ccccc3F)C2)no1 (centres undefined), the INHIBITION was -49.5%. With O=C1NCC2(CCCN(Cc3ccccc3OCCO)C2)O1 (centres undefined) the INHIBITION was -55.2%. Compound CC(OCC1CC1)C(=O)Nc1ncn(CC(=O)N2CCCCCC2)n1 (centres undefined) has an INHIBITION of 36.5%. Work on Cc1cnc2n(c1=O)CC(C(=O)NCc1ccccc1Cl)CS2 (centres undefined) yielded an INHIBITION of -88.7%. Compound OC(c1ccccn1)C1CCN(Cc2cc3n(n2)CCNC3)CC1 (centres undefined) has an INHIBITION of -27.2%. CC(C)c1n[nH]c(C(=O)Nc2cc[nH]n2)c1Br gave an INHIBITION of -208%. Compound COCC(=O)Nc1ccc(C)cc1-c1nc(C2CC2)no1 has an INHIBITION of -92.7%. With CCCc1nc(N2CCCN(c3ncccn3)CC2)c2cnn(C)c2n1 the INHIBITION was -2.15%. Work on CN1CCCN(c2nccc(-c3c[nH]c4ccc(Br)cc34)n2)CC1 yielded an INHIBITION of 43.1%. Cn1cc(CN2CCCCC2c2ccc(-c3cccc(Cl)c3)nc2)cn1 (centres undefined) gave an INHIBITION of 55.3%. With O=C(NC1CC1)[C@@H]1CCO[C@@H]2CCN(Cc3ccsc3)C[C@H]21 the INHIBITION was -48.8%. With CS(=O)(=O)N1CCC2(CC1)CN(CC1CCOC1)c1ccccc12 (centres undefined) the INHIBITION was -50.1%.
